Laboratory results taken from paper PMC12136788.
Whole data set: some 24,000 sequences, median “enrichment r” near 0.99, cut for the highest 2% near 3.7. The entries come from a sample that favours the highest values as a whole.

T1: UNK ZnF1-3 (human, UniProt Q9C0B0 31-174)
T1 sequence: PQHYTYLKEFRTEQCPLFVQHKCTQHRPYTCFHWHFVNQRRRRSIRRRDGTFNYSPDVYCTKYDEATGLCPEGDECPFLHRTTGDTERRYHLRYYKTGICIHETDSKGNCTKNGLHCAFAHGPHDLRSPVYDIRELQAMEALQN

B1: 80013064_80013876_841_CDS_ENSG00000169727_ENST00000578552|human|control|control (ssRNA)
RNA: GGGAGUUCUACAGUCCGACGAUCCUCAGGGAAGUCACAGUGAUCAAAGGAAGCCAGCAGGAGGCACUUGGCAGCCUGCUUGUACUUCCUGGCGGCCAGCUCUGCCAAGCCUGCGGCACACUUGAGCUUGGUGAGGAUGGCCUGCAACAGAGGAUUGAGCAUCA
B2: chrX:40988281:40988282:+_ENSG00000124486_ENST00000378308|hu_hu|FALSE|FALSE (ssRNA)
RNA: GGGAGUUCUACAGUCCGACGAUCUUCAAGCUGUGGUGGGGCAUCACCUUGACCUUGCUCAUCUGGGGGAGUUGCCGGGGAAUUUUCAUUGGAAGAAUCAGGCGAUGAAGUCUGAUUCUGUUGGAGGGGGGGCUGAGACUGUCCCAACAGAGGAUUGAGCAUCA
B3: 5790880_5791000_6181_CDS_ENSG00000108021_ENST00000328090|human|control|control (ssRNA)
RNA: GGGAGUUCUACAGUCCGACGAUCGAAGUUCAACGACGACUCAUAGCCAUCUGUGGGAACAUCUUUUUUCCUGGUGUAACUACCUCUUAAAGUAUAAGAAUCCUCCAAAUCCAGUCUGGGAUUUCUACAAUCACCAAGCAGGUCCAACAGAGGAUUGAGCAUCA
B4: chr12:133780691:133780692:+_ENSG00000090612_ENST00000541009|hu_hu|motif|central (ssRNA)
RNA: GGGAGUUCUACAGUCCGACGAUCUCAUAUGGUUUUUCACCUGAAUGAGUUCUCAUGUGUAUAAUUAGGUAUGACUUGCUGCGGAAAGCUUUCCCACAUUCACUGCACCCAUAAGGCUUUUCCCCUGCAUGAGUUCGCUGAUGUCAACAGAGGAUUGAGCAUCA
B5: 5036412_5036532_457_CDS_ENSMUSG00000022536_ENSMUST00000115844|mouse|control|control (ssRNA)
RNA: GGGAGUUCUACAGUCCGACGAUCGCCUGAAGUCACCCUCUUCUUUCCUUCUCCCAUGUUCUUCUUCACCUUCCCUUCAGACAGGCUAAGCUUGCGUUUCUCAUCACCUGAGUUUGGCCUACUUCUCUCCUCACUGGAAUUACGCAACAGAGGAUUGAGCAUCA
B6: chr5:37680062:37680063:+_ENSMUSG00000029121_ENSMUST00000031004|mus_hu|mus_mus_mus_hu_False|58_98 (ssRNA)
RNA: GGGAGUUCUACAGUCCGACGAUCUUUGGGUGUAGCUGGCACCUCGUACACAGGACCGUCAUACAUGCCCCUGGAAACACUAUGCAAUCCAAAAACCUUAUUCCUGAUUUUGACGCGCUGGUACAGGUGCUCCGGGAACGCCUUCAACAGAGGAUUGAGCAUCA

Molecular target: T1, UNK ZnF1-3
Experiment: nsRBNS (natural sequence RNA bind-n-seq); RBNS binding buffer (assumed for nsRBNS): 25 mM Tris pH 7.5, 150 mM KCl, 3 mM MgCl2, 0.01% Triton X-100, 500 ug/ml BSA, 20 U/ml SUPERase-In, 4 C; UNK is unkempt and MSI1 is Musashi-1; names of the RNAs are library labels; protein concentration not given here; high values mean tight binding

Binder	binding signal
B1	0.285 enrichment R
B2	1.24 enrichment R
B3	1.18 enrichment R
B4	0.705 enrichment R
B5	0.512 enrichment R
B6	0.673 enrichment R
